Compounds with a hit are over-represented: about 1.1% of the library has one in this group of screens.
TrxR1 substrate = rat thioredoxin reductase 1 substrate activity; Potency, µM (titrated, usually from 114 µM), for the others: top-dose activity change, negative = substrate turnover; purified TrxR1 substrate turnover, NADPH consumption readout; AID 588456; actives 0.01% (n = 390,000); O89049; also: nearly all actives have a fitted effect of over 50% in size
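Rat TrxR1, dispensed at 90 nM, was prereduced with 400 uM NADPH (final) for 5 min at ~22 deg C, then incubated with compound 15 min before 400 uM selenite. A first-read NADPH fluorescence drop versus no-compound background flagged substrates.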
Eya2 phos inh = inhibitors of human Eya2 phosphatase activity | recombinant Eya2, OMFP fluorescence dephosphorylation (OMFP is methylfluorescein phosphate) | Potency, µM (titrated, usually from 76.9 µM), for inactives: top-dose activity, negative = inhibition, most hits filed as inhibitors | actives 0.006% (n = 330,000)
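Eya2 protein (added as 0.2 uM solution) was preincubated with compound for 10 min at ambient temperature in 50 mM HEPES pH 7.5, 50 mM NaCl, 5 uM MgCl2, 0.05% BSA, 1 mM DTT. OMFP (added at 50 uM) then reacted 10 min; fluorescence read at 485/525 nm.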
TrxR1 inh = inhibitors of rat thioredoxin reductase 1; AID 588453; recombinant rTrxR1, NADPH fluorescence consumption, selenite substrate; O89049; actives 1% (n = 390,000); Potency, µM (series often up to 114 µM), inactives show at the highest dose activity change, negative = inhibition, most hits filed as inhibitors; also: nearly all actives have a fitted effect of over 65% in size
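Rat TrxR1 (90 nM in the dispensed reagent) was pre-reduced with 400 uM NADPH for 5 min at room temperature, then incubated with compound for 15 min. After 400 uM selenite was added, NADPH fluorescence (Ex 340/Em 450 nm) was followed for 8 min.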
mIDH1 inhibitor = inhibitors of human mutant IDH1 R132H; IDH1-R132H enzyme, NADPH consumption, diaphorase/resazurin fluorescence; AID 602179; actives 0.093% (n = 390,000); Potency, µM (top dose mostly 76.6 µM), inactives show top-dose activity change, negative = inhibition, actives largely listed as inhibitors; also: nearly all actives have a fitted effect of over 65% in size
Target sequence (O75874 whole entry R132H, stated change not applied): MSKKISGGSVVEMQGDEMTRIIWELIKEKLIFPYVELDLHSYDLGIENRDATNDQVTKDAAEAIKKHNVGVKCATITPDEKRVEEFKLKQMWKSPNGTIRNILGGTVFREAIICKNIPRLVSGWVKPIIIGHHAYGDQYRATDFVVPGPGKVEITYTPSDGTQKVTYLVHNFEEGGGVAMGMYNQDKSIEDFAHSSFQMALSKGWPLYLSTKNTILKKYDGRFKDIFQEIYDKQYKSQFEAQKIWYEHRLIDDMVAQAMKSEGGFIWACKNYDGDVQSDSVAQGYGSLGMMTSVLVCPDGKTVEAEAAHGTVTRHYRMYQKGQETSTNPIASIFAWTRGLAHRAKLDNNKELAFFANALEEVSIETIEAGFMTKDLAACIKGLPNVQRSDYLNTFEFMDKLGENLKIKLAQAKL
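IDH1-R132H (0.5 ug/mL) preincubated 30 min with compound, then NADPH (0.016 mM) and alpha-KG (2 mM) added; 80 min at RT, pH 7.5. Remaining NADPH coupled via diaphorase/resazurin to fluorescence (540/590 nm); concentration-response curves normalized to no-enzyme control.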
RGS4 inhibitor = blocks human RGS4-accelerated GTP hydrolysis | P49798 | Transcreener GDP fluorescence polarization, RGS4-accelerated GTP hydrolysis | Potency, µM (doses to about 114 µM), for the others: at the highest dose activity change, negative = inhibition, actives largely listed as inhibitors | actives 0.039% (n = 390,000) | AID 504845; also: nearly all actives have a fitted effect of over 75% in size
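MLSMR compounds (23 nl, pin-transferred) preincubated 10 min at room temperature with a 500nM (2x) first reagent, then RGS4 at 900nM (2x) plus Transcreener GDP mix added; fluorescence polarization (620/688 nm) read before and after 90 min at 30 °C.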
* hit, by the source's call; [ ] = another dose, or the depositor's remark. Calls follow the shape of the dose curve; as a rule, active = well fitted curve in the direction sought with a large enough effect; inconclusive = small, poorly fitted or top-dose-only effect, or another doubt; inactive = no such curve, though single readings can be large; an effect the other way counts as inactive or inconclusive. % is scaled to controls: 0 for no effect and ±100 for the full control effect; potency is read from the fitted curve at half-maximal effect.

COc1ccc(OC)c(-n2c3c(cc(-c4nc(-c5ccc(Cl)cc5)cs4)c2=O)C(=O)CC(C)(C)C3)c1 was read as TrxR1 substrate 13.3%, TrxR1 inh 28.1%, mIDH1 inhibitor 1.26µM* and RGS4 inhibitor -2.1%.
For CCOC(=O)N1CCN(C(=O)CCC(=O)c2ccc(OCC)cc2)CC1 the results were TrxR1 substrate 2.0%, Eya2 phos inh -1.5%, TrxR1 inh 10.6%, mIDH1 inhibitor -3.3% and RGS4 inhibitor -21.0%.
CNCc1cc2ccc(C)cc2[nH]c1=O was read as TrxR1 substrate 8.1%, Eya2 phos inh -12.7%, TrxR1 inh 25.1µM*, mIDH1 inhibitor 6.4% and RGS4 inhibitor -22.7%.
`COc1ccc(C(=O)CN2CCN(c3ccc(F)cc3)CC2)cc1OC` gave TrxR1 substrate 1.6%, Eya2 phos inh 2.5%, TrxR1 inh 20µM*, mIDH1 inhibitor 5.0% and RGS4 inhibitor 22.0%.
For CCOC(=O)c1cc2c(=O)n3cccc(C)c3nc2n(Cc2ccco2)c1=NC(=O)c1ccc(C)cc1 the results were TrxR1 substrate -6.4%, TrxR1 inh -10.9%, mIDH1 inhibitor 8.2% and RGS4 inhibitor -26.0%.
Cc1c(CNC2CCCCCC2)c(C(=O)O)c(C)n1Cc1cccc(Cl)c1 was read as TrxR1 substrate -7.3%, TrxR1 inh -5.8%, mIDH1 inhibitor 8.7% and RGS4 inhibitor 11.0%.
For Fc1ccc(C2Nc3cccc4cccc(c34)N2)cc1 the results were TrxR1 substrate -2.4%, Eya2 phos inh -10.6%, TrxR1 inh 25.1µM*, mIDH1 inhibitor -4.3% and RGS4 inhibitor -27.8%.
COC(=O)[C@H](C)NC(=O)Nc1ccc(S(N)(=O)=O)cc1 was read as TrxR1 substrate -0.4%, Eya2 phos inh 4.1%, TrxR1 inh 21.7%, mIDH1 inhibitor -0.9% and RGS4 inhibitor 4.2%.
Screening COc1ccccc1-c1ccc(/C=C2\C=CC(=O)O2)o1 returned TrxR1 substrate 1.5%[57.1 µM], Eya2 phos inh inconclusive, TrxR1 inh 14.1µM*, mIDH1 inhibitor 16.4% and RGS4 inhibitor inconclusive.
`CCOC(=O)c1cc(-c2ccc(/C=N\n3cnnc3)o2)ccc1Cl` gave TrxR1 substrate 4.8%, Eya2 phos inh -4.7%, TrxR1 inh -2.3%, mIDH1 inhibitor 0.1% and RGS4 inhibitor 13.7%.
Screening CC(=O)N/C(=C\c1ccccc1)C(=O)OCc1ccc(F)cc1 returned TrxR1 substrate -3.7%, Eya2 phos inh -3.0%, TrxR1 inh 9.8%, mIDH1 inhibitor 1.3% and RGS4 inhibitor 5.3%.
C/C(=N\Nc1nc2c(s1)CCCC2)c1ccccc1 was read as TrxR1 substrate -6.3%, Eya2 phos inh -4.3%, TrxR1 inh 50.1µM*, mIDH1 inhibitor 6.9% and RGS4 inhibitor 0.6%[56.9 µM].
O=C(CSCC(=O)OCn1nnc2ccccc2c1=O)Nc1ccc(Cl)cc1 was read as TrxR1 substrate 1.1%, Eya2 phos inh 7.4%, TrxR1 inh 17.8µM*, mIDH1 inhibitor 7.2% and RGS4 inhibitor inconclusive.
`Cc1ccc(/C=C/C(=O)N2CCN(c3ncccn3)CC2)o1` gave TrxR1 substrate -11.0%, Eya2 phos inh 9.9%, TrxR1 inh 22.4µM*, mIDH1 inhibitor -0.5% and RGS4 inhibitor inconclusive.
`CCOc1ccc(C2C(=O)N(C3CCCCCC3)CC(=O)N2Cc2ccc(C)cc2)cc1OC` (stereo unspecified) gave TrxR1 substrate -4.6%[57.1 µM], TrxR1 inh 13.0%[57.1 µM], mIDH1 inhibitor 0.0% and RGS4 inhibitor -9.0%.
`C=C1C=CS(=O)(=O)N(Cc2ccccc2)C1` gave TrxR1 substrate 8.3%, TrxR1 inh 35.5µM* and RGS4 inhibitor -10.1%.
For CC(=O)Nc1ccc(S(=O)(=O)NCCc2csc(-c3cccnc3)n2)cc1 the results were TrxR1 substrate 6.7%, Eya2 phos inh -6.0%, TrxR1 inh 18.9%, mIDH1 inhibitor -1.8% and RGS4 inhibitor 14.0%.
For O=C(O)CCN1CC2([N+](=O)[O-])C=CC(=O)C([N+](=O)[O-])(C1)C2CC(=O)c1ccccc1 (stereo unspecified) the results were TrxR1 substrate -10.6%, Eya2 phos inh -17.3%, TrxR1 inh 14.1µM*, mIDH1 inhibitor 1.8% and RGS4 inhibitor -10.6%.

Screening results deposited in PubChem BioAssay by National Center for Advancing Translational Sciences (NCATS).
